Experiment [1] concerns the target Cytochrome P450 1A2 (Homo sapiens) (UniProt P05177). As to the kind of experiment: p450-cyp1a2 (AID 410; calls by dose curve; also: potency is read from the fitted curve at half-maximal effect). The gist of the method: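 20nM CYP1A2 with 100uM Luciferin-ME (at Km) in 100mM KPO4; compound preincubated 10 min, NADPH regeneration added, 60 min at room temperature. Luciferin quantified by luminescence after detection reagent; normalized to 57 uM furafylline.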

The target of experiment [2] is Glucocorticoid receptor (Homo sapiens) (UniProt P04150). Description: GR-GFP Redistribution (AID 450;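 active = compounds whose dose series gives a full or clear partial fitted curve of increased nuclear translocation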; also: potency is read from the fitted curve at half-maximal effect). Conditions: U2OS GR-GFP nuclear translocation, laser cytometry, 2 h.
Glucocorticoid receptor (Homo sapiens), sequence (P04150 whole entry, looked up, the tested form may be a part): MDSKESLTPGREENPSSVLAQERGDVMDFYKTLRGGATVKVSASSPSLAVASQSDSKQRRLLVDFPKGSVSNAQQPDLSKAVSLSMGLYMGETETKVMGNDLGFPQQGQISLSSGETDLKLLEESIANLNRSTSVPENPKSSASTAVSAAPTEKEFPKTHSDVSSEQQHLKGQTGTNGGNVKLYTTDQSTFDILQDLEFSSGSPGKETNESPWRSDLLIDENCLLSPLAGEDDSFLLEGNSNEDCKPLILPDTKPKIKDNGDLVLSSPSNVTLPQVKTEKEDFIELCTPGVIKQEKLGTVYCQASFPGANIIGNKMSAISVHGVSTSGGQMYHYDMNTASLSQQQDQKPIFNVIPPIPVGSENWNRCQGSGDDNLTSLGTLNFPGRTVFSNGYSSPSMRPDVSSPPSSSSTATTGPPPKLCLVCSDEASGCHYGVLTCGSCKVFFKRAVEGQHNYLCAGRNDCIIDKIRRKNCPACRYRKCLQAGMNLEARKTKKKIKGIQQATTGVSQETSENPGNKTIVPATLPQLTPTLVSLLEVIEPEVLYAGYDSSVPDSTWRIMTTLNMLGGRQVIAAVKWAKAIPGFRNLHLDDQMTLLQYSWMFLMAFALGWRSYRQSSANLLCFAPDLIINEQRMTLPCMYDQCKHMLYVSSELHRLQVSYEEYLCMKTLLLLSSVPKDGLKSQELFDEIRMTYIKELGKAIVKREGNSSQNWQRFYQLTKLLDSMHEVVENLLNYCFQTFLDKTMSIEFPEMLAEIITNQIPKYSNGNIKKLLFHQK
Experiment [3] has the same target. As to the kind of experiment: GR-EFC Redistribution (AID 451; calls by dose curve; also: potency is read from the fitted curve at half-maximal effect). Conditions: CHO-K1 GR-EFC translocation, beta-gal luminescence, 2 h. The gist of the method: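 CHO-K1 cells expressing nuclear EA and GR-ED fragments of b-gal; compounds titrated up to 46 uM final, 2 h at 37 C. GR nuclear translocation read as complemented b-gal luminescence after 1 h RT detection.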

For experiment [4], the target named is Mitogen-activated protein kinase 10 (Mus musculus) (UniProt Q61831). As to the kind of experiment: JNK3 AlphaScreen Assay (AID 530; active = well fitted curve in either direction with a large enough effect, not every such curve was filed as active;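 also: kinase came from lysate of stimulated human HepG2 cells; signal reports phosphorylation of biotinylated GST-cJun 1-79 at Ser73 with 10 µM ATP; % is scaled to controls: 0 for no effect and ±100 for the full control effect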). In a few lines:
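Pre-activated (IL-1β/TNFα) JNK3 in HepG2 lysates phosphorylates biotin-GST-cJun(1-79), 10 uM ATP; anti-phospho-cJun(Ser73) AlphaScreen read at room temperature, pH 7.6 Tris buffer. Compounds pre-incubated 15 min as titrations.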
In general terms: Alpha assays give light when donor and acceptor beads are brought close together.

Experiment [5] deals with 3',5'-cyclic-AMP phosphodiesterase 4B (Homo sapiens) (UniProt Q07343). As to the kind of experiment: qHTS Assay for Inhibitors of PDE-IV (AID 607; active = well fitted activation curve with a large enough effect in the main read-out, with a control signal flat, not every such curve was filed as active; also: % of control where 0% means no effect). The gist of the method:
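HEK293 ACTOne cells with CNG channel (1000/well), endogenous PDE4; membrane potential dye, compounds up to 22.9 uM final. Fluorescence Ex 535/Em 590; RO 20-1724 (100 uM final) as reference.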

In experiment [6] the target is Cytochrome P450 2C9 (Homo sapiens) (UniProt P11712). Description: qHTS Assay for Inhibitors and Substrates of Cytochrome P450 2C9 (AID 883). Also: % is scaled to controls: 0 for no effect and ±100 for the full control effect; nearly all actives have a fitted effect of over 60% in size. The gist of the method: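 10nM CYP2C9 + 100uM Luciferin-H (=KM), 25mM KPO4; cpd 10 min 37C; NADPH regen, 60 min 37C; stop/detect with P450 Glo-Buffer 20 min; luminescence. Norm. to 57uM sulphaphenazole as full inhibition.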
In general terms: In qHTS, concentration-response curves come from the screen itself.

Experiment [7] concerns the target Cytochrome P450 2D6 (Homo sapiens) (UniProt P10635). As to the kind of experiment: qHTS Assay for Inhibitors and Substrates of Cytochrome P450 2D6 (AID 891).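 Also: luciferin methyl ether substrate demethylated by CYP2D6 with NADPH regeneration; % is scaled to controls: 0 for no effect and ±100 for the full control effect; nearly all actives have a fitted effect of over 60% in size.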 The gist of the method: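 Human CYP2D6 (5 nM) with 30 uM Luciferin-ME EGE (at Km) in 100 mM KPO4, compound preincubated 10 min, then NADPH regeneration system for 60 min at room temperature. Luciferin read by luminescence; normalized to 1.43 uM quinidine.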

Experiment [8] addresses Cytochrome P450 2C19 (Homo sapiens) (UniProt P33261). As to the kind of experiment: qHTS Assay for Inhibitors and Substrates of Cytochrome P450 2C19 (AID 899). Also: % is scaled to controls: 0 for no effect and ±100 for the full control effect; nearly all actives have a fitted effect of over 60% in size. The gist of the method:
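Luminescent read-out of luciferin formed from Luciferin-H EGE (10uM, equal to KM). Enzyme 5nM in 50mM KPO4; compound added, 10 min at 37C, then NADPH regenerating system for 60 min at 37C. Full inhibition defined by 57uM ketoconazole.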

The nature of experiment [9]: AP1 Signaling Pathway (AID 357; active = well fitted curve in either direction with a large enough effect, not every such curve was filed as active;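 also: ME-180 reporter cells stimulated with EGF at its EC50 level; % is scaled to controls: 0 for no effect and ±100 for the full control effect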). Conditions: ME-180 AP-1-bla reporter, EGF-induced, beta-lactamase ratio, 5 h; at 17.2 µM (top of the series) unless noted. The gist of the method:
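Cells are seeded overnight, exposed to compound titrations and an EC50 level of EGF for 5 hours at 37 °C, then loaded with CCF4 dye for 2.5 hours. Beta-lactamase activity under the AP-1 element is read as a blue/green ratio.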

A short description of experiment [10]: Stat Signaling Pathway (AID 446; active = well fitted curve in either direction with a large enough effect, not every such curve was filed as active;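 also: ME-180 cervical cancer cells given 40 pM IL-6 alongside compound; SIE-controlled beta-lactamase reporter measured as 460/530 nm FRET emission ratio; % is scaled to controls: 0 for no effect and ±100 for the full control effect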). In a few lines:
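ME-180 cells carrying a SIE-driven beta-lactamase reporter are stimulated with 40 pM IL-6 for 5 h at 37C in the presence of compound. The 460/530 nm FRET substrate ratio is read after 2.5 h at RT. Data are normalised to 300 pM IL-6 and to 125 nM JAK inhibitor controls.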

Experiment [11] in a line: qHTS Assay for Identification of Small Molecule Agonists for Hypoxia Response Element Signaling Pathway (AID 914; active = well fitted activation curve with a large enough effect in the signal ratio, with a control signal flat, not every such curve was filed as active; the % refers to the signal ratio; also: % of control where 0% means no effect). Conditions: ME-180 (cervical carcinoma) HRE-bla reporter, beta-lactamase ratio, CoCl2, 17 h; activation: hits give high values. In a few lines: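 Positive modulation of EC50 CoCl2-induced hypoxia response element signaling is measured in ME-180 cells with a beta-lactamase reporter. Compounds are titrated, incubation runs 17 hours, and %Activity derives from the blue/green ratio.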

Experiment [12] has as its target Guanine nucleotide-binding protein G(i) subunit alpha-1 (Homo sapiens) (UniProt P63096). As to the kind of experiment: qHTS Assay for Inhibitors of RGS12 GoLoco Motif Activity (Green Fluorophore) (AID 879).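 Also: 0% = labeled peptide with Gαi1 and full inhibition = labeled peptide alone without protein; negative values mean loss of peptide binding seen as reduced polarization.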 In a few lines:
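Fluorescence polarization assay: 50 nM Gαi1 with 10 nM FITC-labeled RGS12 GoLoco peptide in 10 mM Tris pH 7.5, 150 mM NaCl, 0.1 mM GDP, 0.05% NP40, 10 min at room temperature with compound.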

Experiment [13] deals with Cytochrome P450 3A4 (Homo sapiens) (UniProt P08684). As to the kind of experiment: qHTS Assay for Inhibitors and Substrates of Cytochrome P450 3A4 (AID 884). Also: % is scaled to controls: 0 for no effect and ±100 for the full control effect; nearly all actives have a fitted effect of over 50% in size. In a few lines: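 20 nM human CYP3A4 with 25 uM Luciferin-PPXE (at KM) in 200 mM KPO4, preincubated 10 min with compound; NADPH regeneration started a 60 min RT reaction. Luciferin detected by luminescence, normalized to 57 uM ketoconazole as full inhibition.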
Cytochrome P450 3A4 (Homo sapiens), sequence (P08684 whole entry, looked up): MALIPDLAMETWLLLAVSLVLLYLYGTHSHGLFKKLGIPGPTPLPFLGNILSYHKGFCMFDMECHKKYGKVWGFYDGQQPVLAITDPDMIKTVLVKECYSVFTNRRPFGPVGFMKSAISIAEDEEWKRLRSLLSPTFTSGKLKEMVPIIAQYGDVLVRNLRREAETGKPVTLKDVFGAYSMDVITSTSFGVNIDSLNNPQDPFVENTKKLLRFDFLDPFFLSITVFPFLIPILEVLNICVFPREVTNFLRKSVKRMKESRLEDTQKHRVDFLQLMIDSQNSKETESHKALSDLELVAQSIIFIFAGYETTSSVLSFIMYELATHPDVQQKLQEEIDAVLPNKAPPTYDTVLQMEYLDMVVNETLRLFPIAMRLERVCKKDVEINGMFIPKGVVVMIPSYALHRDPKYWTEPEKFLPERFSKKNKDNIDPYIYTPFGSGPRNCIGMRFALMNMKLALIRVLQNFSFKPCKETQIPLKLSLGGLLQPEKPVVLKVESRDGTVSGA

The nature of experiment [14]: qHTS Assay for Identification of Small Molecule Antagonists for Thrombopoietin (TPO) Signaling Pathway (AID 918). Also: potency is read from the fitted curve at half-maximal effect; nearly all actives have a fitted effect of over 60% in size. Conditions: TPO-dependent cell signaling reporter, antagonist mode. In a few lines:
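Murine Ba/F3 cells expressing human TPO receptor and a Glycoprotein IIb promoter-luciferase reporter, IL-3-starved overnight, treated with compound plus TPO at EC50 (26 pM final). After 24 h at 37 C, luminescence read to detect inhibitors.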

Experiment [15] concerns the target Muscarinic acetylcholine receptor M1 (Rattus norvegicus) (UniProt P08482). Description: qHTS Assay for Antagonists of Acetylcholine Muscarinic M1 Receptor: Kinetic Measurement of Intracellular Calcium Response (AID 943). Also: nearly all actives have a fitted effect of over 75% in size. In a few lines: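 CHO cells expressing rat M1 receptor, Fluo-4 loaded, preincubated 10 min with compound, then stimulated with EC80 carbachol (100 nM final). Kinetic calcium fluorescence over 4 min; response taken as peak over basal signal.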

Experiment [16] addresses Pyruvate kinase (Leishmania mexicana) (UniProt Q27686). As to the kind of experiment: qHTS Validation Assay for Inhibitors of Leishmania Mexicana Pyruvate Kinase (AID 945).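 Also: 0% = DMSO only neutral control wells.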 In a few lines:
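qHTS eight-point titrations against 0.2 nM LmPYK (E451W) in imidazole buffer pH 7.2 with 0.5 mM PEP, 0.1 mM ADP; 1 h, room temperature. Readout: PKLight luminescence, normalized to neutral DMSO wells.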

The target of experiment [17] is Pyruvate kinase PKM (Homo sapiens) (UniProt P14618). As to the kind of experiment: qHTS Assay for Inhibitors of Human Muscle Pyruvate Kinase (AID 958). In a few lines: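 PKM2, human, >95% pure, 0.1 nM; PEP 0.5 mM (Km), ADP 0.1 mM; 50 mM imidazole pH 7.2, 50 mM KCl, 0.01% Tween 20, 0.05% BSA; 1 h RT; luciferase luminescence readout.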
For experiment [18], the target named is Alpha-galactosidase A (Homo sapiens) (UniProt P06280). Description: Counterscreen for Glucocerebrosidase Inhibitors: qHTS Assay for Human alpha-Galactosidase at pH 4.5 (AID 992). Also: 0% is about no effect. In a few lines: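 Human enzyme (2 nM) with 80 uM 4-methylumbelliferyl alpha-D-galactopyranoside in 50 mM citric acid, 0.005% Tween-20, pH 4.5, 20 min at room temperature. Compounds 0.7 nM–77 uM; fluorescence Ex 365/Em 440 after pH 10 stop; AC50 from Hill fits.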
For orientation: Counterscreens check selectivity or assay interference.

The target in experiment [19] is alpha-glucosidase (Oryza sativa, rice) (UniProt Q653V4). As to the kind of experiment: Counterscreen for Glucocerebrosidase Inhibitors: qHTS Assay for Rice alpha-Glucosidase at pH 5.0 (AID 997).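 Also: 0% = full activity with enzyme and -100% = basal without enzyme.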 In a few lines: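 Rice alpha-glucosidase (4 nM final) with 400 uM 4-methylumbelliferyl-alpha-D-glucopyranoside in citrate buffer pH 5.0, 20 min at room temperature, stopped at pH 10; fluorescence 365/440 nm, compounds 0.7 nM–77 uM, AC50 from Hill fits.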

Experiment [20] has as its target Alpha-galactosidase (Coffea arabica) (UniProt Q42656). As to the kind of experiment: Counterscreen for Glucocerebrosidase Inhibitors: qHTS Assay for Coffee Bean alpha-Galactosidase at pH 5.9 (AID 998).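 Also: plate controls were uninhibited enzyme for no effect and no-enzyme basal signal for full effect.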 The gist of the method:
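Green coffee bean enzyme (2 nM) with 4-methylumbelliferyl alpha-D-galactopyranoside (80 uM) in 50 mM citric acid, 0.005% Tween-20, pH 5.9, 20 min at room temperature; compounds 0.7 nM–77 uM. Stopped at pH 10, fluorescence Ex365/Em440; Hill-fit AC50.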

The structures appear in SMILES notation. A number with no mark means an inactive call. Records with an inconclusive call do not appear. Activity calls are given as the source filed them. Unless noted, calls follow the shape of the dose curve; as a rule, active = well fitted curve in the direction sought with a large enough effect; inconclusive = small, poorly fitted or top-dose-only effect, or another doubt; inactive = no such curve, though single readings can be large; an effect the other way counts as inactive or inconclusive.

Cytochrome P450 1A2 (Homo sapiens), sequence (P05177 whole entry, looked up): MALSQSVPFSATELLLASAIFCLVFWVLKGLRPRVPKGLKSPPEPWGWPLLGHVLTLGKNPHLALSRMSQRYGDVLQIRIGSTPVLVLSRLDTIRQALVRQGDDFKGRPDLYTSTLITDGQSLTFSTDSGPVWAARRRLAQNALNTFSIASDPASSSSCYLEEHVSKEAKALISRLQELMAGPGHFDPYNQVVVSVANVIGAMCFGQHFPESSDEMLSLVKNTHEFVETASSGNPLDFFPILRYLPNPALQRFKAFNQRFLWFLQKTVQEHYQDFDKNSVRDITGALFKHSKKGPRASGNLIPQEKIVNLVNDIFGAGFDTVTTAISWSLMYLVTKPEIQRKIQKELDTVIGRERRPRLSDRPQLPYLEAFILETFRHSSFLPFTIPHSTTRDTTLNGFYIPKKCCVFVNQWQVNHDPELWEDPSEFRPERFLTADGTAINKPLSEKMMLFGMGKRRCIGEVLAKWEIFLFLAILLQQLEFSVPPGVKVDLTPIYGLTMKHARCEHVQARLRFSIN
3',5'-cyclic-AMP phosphodiesterase 4B (Homo sapiens), sequence (Q07343 whole entry, looked up): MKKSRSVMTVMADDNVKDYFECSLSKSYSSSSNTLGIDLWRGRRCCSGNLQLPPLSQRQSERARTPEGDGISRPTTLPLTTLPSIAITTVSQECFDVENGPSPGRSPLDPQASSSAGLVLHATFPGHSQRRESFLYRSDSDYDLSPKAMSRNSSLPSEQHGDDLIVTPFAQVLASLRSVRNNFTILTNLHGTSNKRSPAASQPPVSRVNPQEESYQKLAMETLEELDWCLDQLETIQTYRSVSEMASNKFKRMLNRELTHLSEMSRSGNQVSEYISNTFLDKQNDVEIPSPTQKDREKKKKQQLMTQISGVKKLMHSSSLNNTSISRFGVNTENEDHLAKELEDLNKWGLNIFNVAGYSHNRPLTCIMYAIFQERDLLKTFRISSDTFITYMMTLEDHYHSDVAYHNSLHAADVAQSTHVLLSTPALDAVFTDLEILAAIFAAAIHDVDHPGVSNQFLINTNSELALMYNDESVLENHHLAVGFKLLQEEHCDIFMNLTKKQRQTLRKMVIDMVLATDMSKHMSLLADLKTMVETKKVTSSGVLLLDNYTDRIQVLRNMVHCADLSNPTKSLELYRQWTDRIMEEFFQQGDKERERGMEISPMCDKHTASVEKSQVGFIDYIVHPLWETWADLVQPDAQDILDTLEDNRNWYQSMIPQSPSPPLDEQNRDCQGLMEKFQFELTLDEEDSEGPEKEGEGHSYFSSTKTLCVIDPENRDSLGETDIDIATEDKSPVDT
Cytochrome P450 2D6 (Homo sapiens), sequence (P10635 whole entry, looked up): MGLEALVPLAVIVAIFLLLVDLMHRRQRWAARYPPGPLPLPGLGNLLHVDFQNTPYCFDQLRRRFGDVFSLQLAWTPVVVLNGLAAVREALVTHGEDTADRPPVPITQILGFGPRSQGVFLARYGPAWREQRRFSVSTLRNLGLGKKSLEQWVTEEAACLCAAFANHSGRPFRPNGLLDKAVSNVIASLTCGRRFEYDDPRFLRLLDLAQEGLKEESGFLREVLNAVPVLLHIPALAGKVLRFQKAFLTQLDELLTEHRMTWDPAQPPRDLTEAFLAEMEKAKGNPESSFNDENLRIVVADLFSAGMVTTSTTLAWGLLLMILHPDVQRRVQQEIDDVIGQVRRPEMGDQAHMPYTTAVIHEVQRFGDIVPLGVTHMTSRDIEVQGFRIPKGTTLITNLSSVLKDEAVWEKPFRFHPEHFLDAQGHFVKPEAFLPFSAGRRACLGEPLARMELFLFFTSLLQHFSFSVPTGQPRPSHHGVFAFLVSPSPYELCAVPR
Pyruvate kinase (Leishmania mexicana), sequence (Q27686 2-499 E452W): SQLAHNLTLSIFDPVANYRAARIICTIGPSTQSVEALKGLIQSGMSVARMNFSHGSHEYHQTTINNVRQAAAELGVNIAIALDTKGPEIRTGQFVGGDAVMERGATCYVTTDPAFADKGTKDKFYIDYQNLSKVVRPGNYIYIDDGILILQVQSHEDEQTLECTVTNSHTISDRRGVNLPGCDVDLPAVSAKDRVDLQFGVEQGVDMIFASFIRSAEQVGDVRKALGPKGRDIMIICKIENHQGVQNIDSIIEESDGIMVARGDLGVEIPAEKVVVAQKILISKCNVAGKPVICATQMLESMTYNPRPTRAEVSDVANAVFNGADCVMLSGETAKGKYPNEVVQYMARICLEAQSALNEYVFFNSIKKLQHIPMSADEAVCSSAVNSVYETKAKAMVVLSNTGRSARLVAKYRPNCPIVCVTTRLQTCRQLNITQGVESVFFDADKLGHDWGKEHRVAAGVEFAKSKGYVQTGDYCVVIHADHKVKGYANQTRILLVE
Muscarinic acetylcholine receptor M1 (Rattus norvegicus), sequence (P08482 whole entry, looked up): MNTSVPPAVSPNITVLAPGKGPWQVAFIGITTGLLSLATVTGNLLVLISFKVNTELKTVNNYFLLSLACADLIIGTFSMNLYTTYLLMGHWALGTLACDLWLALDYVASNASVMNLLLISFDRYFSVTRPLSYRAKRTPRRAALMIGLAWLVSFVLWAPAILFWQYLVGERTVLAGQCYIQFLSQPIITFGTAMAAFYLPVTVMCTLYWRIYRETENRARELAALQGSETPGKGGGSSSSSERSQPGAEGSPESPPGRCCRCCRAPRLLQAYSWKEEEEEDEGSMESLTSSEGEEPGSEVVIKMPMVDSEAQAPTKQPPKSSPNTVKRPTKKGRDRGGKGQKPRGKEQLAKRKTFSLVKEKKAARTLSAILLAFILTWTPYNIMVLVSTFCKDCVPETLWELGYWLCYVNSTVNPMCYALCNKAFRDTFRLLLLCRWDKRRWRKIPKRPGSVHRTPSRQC
Guanine nucleotide-binding protein G(i) subunit alpha-1 (Homo sapiens), sequence (P63096 whole entry, looked up): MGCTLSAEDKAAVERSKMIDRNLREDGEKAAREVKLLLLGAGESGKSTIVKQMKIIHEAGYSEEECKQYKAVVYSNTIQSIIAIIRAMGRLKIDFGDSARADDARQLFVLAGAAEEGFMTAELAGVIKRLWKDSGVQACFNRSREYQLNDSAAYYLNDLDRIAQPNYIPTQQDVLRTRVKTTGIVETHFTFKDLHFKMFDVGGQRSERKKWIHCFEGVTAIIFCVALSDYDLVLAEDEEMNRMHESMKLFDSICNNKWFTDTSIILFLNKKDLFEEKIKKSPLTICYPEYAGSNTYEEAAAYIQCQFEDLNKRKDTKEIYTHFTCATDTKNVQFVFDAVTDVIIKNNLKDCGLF
Alpha-galactosidase (Coffea arabica), sequence (Q42656 whole entry, looked up): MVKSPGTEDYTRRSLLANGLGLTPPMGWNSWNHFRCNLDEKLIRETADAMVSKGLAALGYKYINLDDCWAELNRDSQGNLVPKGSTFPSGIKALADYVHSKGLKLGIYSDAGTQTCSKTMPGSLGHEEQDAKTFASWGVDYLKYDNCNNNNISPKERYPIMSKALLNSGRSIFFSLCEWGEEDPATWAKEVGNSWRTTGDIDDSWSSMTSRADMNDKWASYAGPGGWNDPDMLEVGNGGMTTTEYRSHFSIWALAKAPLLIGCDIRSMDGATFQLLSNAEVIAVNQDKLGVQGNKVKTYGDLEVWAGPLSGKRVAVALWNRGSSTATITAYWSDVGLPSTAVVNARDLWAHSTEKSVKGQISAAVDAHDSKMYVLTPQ

For `CC1=C2[C@@H]3OC(=O)[C@H](C)[C@H]3CC[C@@]2(C)C=CC1=O`, the Potency in experiment [1] was 31.6 µM (active); in [2], greater than 46 µM; in experiment [3], greater than 46 µM. Besides, the molecule was called inactive in [4] and in experiment [5]. Further, the Potency result in experiment [6], in [7] and in experiment [8] was “inactive” each time.
With `CN1CCc2nc3sc(C#N)c(N)c3c(-c3cccs3)c2C1`, the activity change, negative = inhibition in [9] is -0.879%. In addition, in [2], the Potency is greater than 20.6 µM.
In the case of `CCCCCCn1c(O)c(C=Nc2c(C)n(C)n(-c3ccccc3)c2=O)c(=O)[nH]c1=O`, the activity change, negative = inhibition in [9] was -18.8%. Besides, the molecule was called inactive in experiment [10]. Further, the Potency in experiment [2] was greater than 20.6 µM.
Turning to `C=CCn1c(O)c(C=Nc2ccc(N(CC)CC)cc2)c(=O)[nH]c1=O`, in experiment [9], the activity change, negative = inhibition is -13.2%. Besides, in [10], the result was inactive. For the same molecule, in [2], the Potency was greater than 20.6 µM.
In the same order, the values of `CCC(=NCCN1CCCCC1)c1c(O)n(C)c(=O)n(C)c1=O` are 9.93%, “inactive” and greater than 20.6 µM.
For the molecule `COc1ccc(OC)c([C@@H](O)[C@H](C)NC(C)(C)C)c1`, the activity change, negative = inhibition in experiment [9] is 8.72%. Also, the result in experiment [10] was inactive. The Potency in [2] was greater than 20.6 µM. Besides, the activation in experiment [11] is 0.127%.
Turning to `C[C@]12Cc3cn4c(nc3C=C1CC[C@H]1[C@@H]2CC[C@@]2(C)[C@H]1CC[C@@]2(O)C#N)nc1ccccc14`, the Potency in experiment [1] is 15.8 µM (active); in experiment [2] it was greater than 46 µM; in experiment [3], greater than 46 µM; in experiment [14] it was 10 µM (active). Moreover, the result in experiment [4], in [5], in [18], in experiment [19] and in [20] was inactive. Besides, the Potency result in experiment [12], in experiment [13], in experiment [15], in [16] and in [17] was “inactive” throughout.

Source of the values: PubChem BioAssay (NCATS).
